Bioassay records: PubChem, several laboratories
TROY signal inh – inhibitors of TROY-driven NF-kB signaling, primary screen, Q293 LMP1-TROYcd cells, NF-kB luciferase, uHTS | Q293 LMP1-TROYcd NF-kB luciferase reporter, 4 h | inhibition, % at 10 µM | actives 0.98% (n = 360,000) | AID 1347056, 2019;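 active = compounds whose plate-normalised and pattern-corrected inhibition of the luciferase reporter signal at the single screening dose is 50% or more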
TWEAK Fn14 block – inhibitors of TWEAK-Fn14 signaling, primary screen, luciferase reporter cells, uHTS; TWEAK-stimulated Fn14 reporter cells, luciferase luminescence, 8 h; inhibition, % at 10 µM; actives 2% (n = 360,000); AID 1159606, 2016; in the data active = inhibition above about 50%
EWS-Fli block – EWS/Fli-driven NR0B1 reporter inhibitors, primary screen, A673 cells, NR0B1 luciferase, luminescence, MLPCN library | actives 0.67% (n = 350,000) | AID 651661, 2012 | inhibition, % at 12.6 µM | viability-normalised;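 active = mean inhibition of at least 50% after viability correction, with every replicate also passing that limit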;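 also: firefly luciferase signal divided by Alamar Blue viability fluorescence both relative to DMSO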
LMP1 NFkB inh – EBV LMP1-driven NF-kappaB luciferase reporter inhibitors, primary screen, cell-based, luminescence, single point | inhibition, % at 12.5 µM | LMP1-induced NF-kappaB luciferase reporter cells | actives 0.69% (n = 350,000); in the data active = inhibition above about 41%;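 also: 0% = neutral control wells and 100% = reference inhibitor control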
LGR2 inh – inhibitors of bursicon-induced LGR2 CRE-luciferase signal, primary screen, cell-based, HEK293, CRE-luciferase reporter, bursicon stimulation; Drosophila bursicon receptor LGR2 (rickets); bursicon-stimulated, 4 h; inhibition, % at 9.99 µM; actives 0.35% (n = 380,000); AID 720647, 2013;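 active = drop in luminescence signal, shown as inhibition above about 50% in the replicate tests, limit read from the data, passing the limit was not always enough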;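 also: agonist challenge used bursicon conditioned medium at about half maximal strength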
* marks the source's active call; other numbers are inactive results; . = not tested or not shown; ! = not active in a repeat. Only some compounds are listed: those with a hit (about 2.5% of all), similar ones and a draw of the others.

SMILES	TROY signal inh	TWEAK Fn14 block	EWS-Fli block	LMP1 NFkB inh	LGR2 inh
CC=Cc1ccc2n(c1=O)C[C@@H]1[C@@H](CO)[C@H](C(=O)OC)[C@H]2N1CC1CCOCC1 (mixture of isomers)	.	.	-13	.	4
CC=Cc1ccc2n(c1=O)C[C@H]1[C@H](CO)[C@@H](C(=O)OC)[C@@H]2N1CC1CC1 (mixture of isomers)	.	.	1	.	-8
O=C(Cc1ccncc1)N1CCCCN2[C@H](C1)[C@H](c1ccc(C#Cc3ccccc3F)cc1)[C@@H]2CO	.	.	14	.	7
COC(=O)C1=C(c2ccccc2OCc2ccccc2)C[C@@H]2CC[C@H]1N2C	-9	-14	8	-4	-7
O=C1CNC[C@@H]2[C@@H](c3ccc(Br)cc3)[C@H](CO)N12	.	.	-31	.	-7
O=c1[nH]c2ccccc2n1C1CCN(C(CCc2ccccc2)c2nnnn2-c2ccc3c(c2)OCCO3)CC1 (stereo unspecified)	59*	70*	41	.	92*
COc1ccc(CCNCc2cccn2C)cc1	5	-17	-2	69*	30
CCCNC(=O)[C@H]1[C@H](CO)[C@H]2Cn3c(cccc3=O)[C@H]2N1C	.	.	-4	.	1
Cc1cccc(S(=O)(=O)N2[C@@H]3Cn4c(ccc(-c5cccc(F)c5)c4=O)[C@H]2[C@@H](C(=O)O)[C@@H]3CO)c1	.	.	5	.	21
O=C(Cc1ccccc1)N1CC2(C1)[C@H](c1ccccc1)[C@H](CO)N2Cc1cccc(F)c1	.	.	8	.	-9
CCCN1[C@@H]2c3ccc(-c4ccccc4)c(=O)n3C[C@H]1[C@H](CO)[C@H]2C(=O)OC	.	.	5	.	-8
CCOC(=O)C1C(OC(=O)c2ccccc2)CC2CCC1N2C (stereo unspecified)	-7	-6	-3	73*	8
O=C(OC1CCN(CCCl)CC1)C(c1ccccc1)c1ccccc1	-14	0	-3	51*	5
C=C1C(=O)O[C@@H]2C[C@@H](C)[C@@H]3C=CC(=O)[C@@]3(C)[C@@H](O)[C@H]12	32	104*	58*	94*	102*
C/C=C(\C)C(=O)N[C@@H](c1ccccc1)[C@@H](O)C(=O)O[C@H]1C[C@@]2(O)[C@@H](OC(=O)c3ccccc3)C3[C@](C)(C(=O)[C@H](OC(C)=O)C(=C1C)C2(C)C)[C@@H](O)C[C@H]1OC[C@@]31OC(C)=O (stereo partly specified)	22	28	58*	.	.
COc1ccc(C#Cc2ccc([C@H]3[C@H]4CN(C(=O)Cc5cccnc5)CCCCN4[C@H]3CO)cc2)cc1	.	.	-13	.	-37
c1ccc(CN2COC3CCCCCC32)cc1 (stereo unspecified)	55*	4	.	.	.
CC12CN3CN(C1)CC(c1ccccc1)(C3)C2=O	.	88*	.	1	.
CCCCn1nnnc1C(CCSC)N1CCC(n2c(=O)[nH]c3ccccc32)CC1 (stereo unspecified)	-5	17	-9	.	14
CC=Cc1ccc2n(c1=O)C[C@@H]1[C@@H](CO)[C@H](C(=O)N(C)C)N[C@H]21 (mixture of isomers)	.	.	-2	.	13
C[C@H]1CCC/C=C/[C@@H]2C[C@H](O)C[C@H]2[C@H](O)/C=C/C(=O)O1	-66	55*!	54*	-119	17
O=C(Cc1ccccc1)N1CC2(C1)[C@@H](c1ccccc1)[C@@H](CO)N2Cc1cccc(F)c1	.	.	2	.	4
COC(=O)[C@H]1[C@H](CO)[C@H]2Cn3c(cccc3=O)[C@@H]1N2Cc1nccs1	.	.	2	.	-2
Cc1ccnc(-n2c(C)cc(C=C3C(=O)N(C)C(=S)N(C)C3=O)c2C)c1	1	87*	.	-4	.
COC(=O)C1=C(c2ccc(OCc3ccccc3)c(F)c2)C[C@@H]2CC[C@H]1N2C	52*	21	-4	-10	14
SMILES	TROY signal inh	TWEAK Fn14 block	EWS-Fli block	LMP1 NFkB inh	LGR2 inh
Cc1cc(O)c2c(c1)C(=O)C13C(=C2O)C(=O)[C@H]2[C@@H](O)[C@@H]1[C@H]1[C@H](O)[C@@H]3C(=O)C3=C(O)c4c(O)cc(C)cc4C(=O)C312 (stereo partly specified)	8	72*	.	12	.
COc1cc2c(cc1OC)-c1c3c(cc4c1[C@@H](C2)N(C)CC4)OCO3	-60	-91	2	-3	6
COc1c2c(cc3c1OCO3)CCN(C)C2	3	-13	-16	79*	1
COC(=O)C1=C(c2cc3ccccc3o2)C[C@@H]2CC[C@H]1N2C(=O)N1CCCCC1	20	-6	58*	14	5
Cc1[nH]nc2ccc(-c3cncc(OC[C@@H](N)Cc4c[nH]c5ccccc45)c3)cc12	77*	98*	.	90*	.
Nc1c(C(=O)NCc2ccco2)c2nc3ccccc3nc2n1CCN1CCOCC1	1	6	.	13	.
COc1ccc(Cn2c(N)c(C(=O)NCc3ccco3)c3nc4ccccc4nc32)cc1	69*	43	.	-16	.
O=[N+]([O-])c1ccc(CN2CC=C(c3ccccc3)CC2)cc1	1	22	.	43*	.
CC=Cc1ccc2n(c1=O)C[C@@H]1[C@@H](CO)[C@H](C(=O)OC)[C@H]2N1C(=O)CC1CC1 (mixture of isomers)	.	.	7	.	-6
CN1C2CCC1CC(OC(=O)c1cccc(O)c1)C2 (stereo unspecified)	-13	17	-7	4	22
O=C(Cc1ccccc1)N1CC2(C1)[C@H](c1ccccc1)[C@@H](CO)N2Cc1cccc(Cl)c1	.	.	1	.	-8
COC(=O)[C@@H]1[C@@H](CO)[C@@H]2Cn3c(ccc(-c4ccncc4)c3=O)[C@H]1N2S(=O)(=O)c1ccccc1F	.	.	0	.	1
COC(=O)[C@H]1[C@H](CO)[C@H]2Cn3c(ccc(C4=CCCCC4)c3=O)[C@@H]1N2Cc1cccnc1	.	.	-2	.	-3
COc1ccc(-n2nnnc2C(CCc2ccccc2)N2CCC(n3c(=O)[nH]c4ccccc43)CC2)cc1 (stereo unspecified)	72*	94*	4	.	101*
O=C(C1CCCN(c2nnc(-n3cccc3)s2)C1)N1CCC2(CC1)OCCO2 (stereo unspecified)	.	74*	.	11	.
COC(=O)C1=Nc2ccccc2/C1=C\c1c(O)n(-c2ccc(Br)cc2)c(=O)[nH]c1=O	-2	59*	14	2	.
CC(=O)OC1C(=O)OCC23CCC4(C)OC4C2OC2CC(OC(=O)C=CC=CC(=O)OCCC1C)C3(C)C21CO1 (stereo unspecified)	84*	99*	50	81*	105*
Nc1cc(Cl)c2nonc2c1[N+](=O)[O-]	70*	58*	.	0	5
